Source: PubChem BioAssay (Tox21)
Results filed as inconclusive are left out. Unmarked numbers belong to inactive results. Unless noted, calls follow the shape of the dose curve; as a rule, active = well fitted cell-killing curve with a large enough effect in the repeat runs; inconclusive = weak or mixed curves, or effect the other way; inactive = no such curve, though single readings can be large or run the other way. Where a SMILES comes first, the peptide text is derived from it. [ ]: non-standard residue; d: D form. pGlu = O=C1CC[C@@H](C(=O)O)N1

Assay: qHTS assay to identify small molecule agonists of the endoplasmic reticulum stress response signaling pathway - cell viability counter screen (AID 1159517; calls by dose curve;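 also: HeLa cells carrying an ER stress response element beta-lactamase reporter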)
Conditions: ESRE-bla HeLa viability, CellTiter-Glo luminescence, 5 h; series mostly up to 61 µM; activity change, negative = cytotoxicity: at the top concentration
Method in brief: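 In parallel with the ESRE reporter read, cytotoxicity was scored by CellTiter-Glo luminescence (30 min, room temperature) on HeLa ESRE-bla cells dosed for 5 hr.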
% is scaled to controls: 0 for no effect and ±100 for the full control effect.
Also: nearly all actives have a fitted effect of over 50% in size.

Point of comparison: `O=C1CCCCCCCCCCCCCCO1`, “activity change, negative = cytotoxicity” value -13.4%. Against it:
- O=C(O)CNC(=O)c1ccccc1 — higher, 6.85%
- CCOC(=O)c1cnc2c(cnn2CC)c1NN=C(C)C — higher, -0.0107%
- COc1ccccc1OCC1CNC(=O)O1 (stereo unspecified) — lower, -16.9%
- CO/N=C(\C(=O)N[C@@H]1C(=O)N2C(C(=O)O)=C(CSc3nc(=O)c(O)nn3C)CS[C@H]12)c1csc(N)n1 — higher, 0.629%
- CCCc1nn(C)c2c(=O)[nH]c(-c3cc(S(=O)(=O)N4CCN(C)CC4)ccc3OCC)nc12 — higher, -4.23%
- CCCCOC(=O)CCC(C)=O — higher, 14.4%
- O=CN(CCO)CCO — higher, -11.7%
- C[N+](C)(CCOc1ccccc1)Cc1cccs1 — lower, -21.3%
- CC1=NN(c2cccc(S(=O)(=O)O)c2)C(=O)C1 — higher, 9.6%
- CCOC(=O)C1=NOC(c2ccccc2)(c2ccccc2)C1 — higher, 0.418%
- CCC(=O)OCc1ccccc1 — higher, 10.9%
- COc1cc(C(=O)OC(COCCC(C)C)CN2CCOCC2)cc(OC)c1OC (stereo unspecified) — higher, 10.7%
- Cc1ncc(COP(=O)(O)O)c(C=O)c1O — higher, -11.5%
- CC(=O)Oc1cccc(C)c1 — lower, -19.4%
- CN1[C@@H]2CC[C@H]1CC(OC(=O)C(O)c1ccccc1)C2 (stereo partly specified) — higher, -3.31%
- CC(N)C12CC3CC(CC(C3)C1)C2 (stereo unspecified) — higher, 12.6%
- CCN(CC#N)c1cccc(C)c1 — higher, -8.05%
- CC1=NN(c2cc(S(=O)(=O)O)ccc2Cl)C(=O)C1N=Nc1ccccc1 (stereo unspecified) — higher, -1.15%
- CC(=O)c1ccccc1[N+](=O)[O-] — higher, 11.5%
- C=CCCC(=O)O — higher, 0.887%
- O=C(O)CC(C(=O)O)S(=O)(=O)O (stereo unspecified) — higher, -3.74%
- CC(C)CCCO — higher, -9.01%
- CC(COc1ccccc1)NN (stereo unspecified) — higher, 4.64%
- Nc1ccn([C@@H]2O[C@H](CO)[C@@H](O)[C@@H]2O)c(=O)n1 — higher, -7.57%
- CCNC(=O)[C@@H]1CCCN1C(=O)[C@H](CCCN=C(N)N)NC(=O)[C@H](CC(C)C)NC(=O)CNC(=O)[C@H](Cc1ccc(O)cc1)NC(=O)[C@H](CO)NC(=O)[C@H](Cc1c[nH]c2ccccc12)NC(=O)[C@H](Cc1cnc[nH]1)NC(=O)[C@@H]1CCC(=O)N1 ([pGlu]HWSYGLRP-NHEt) — higher, 1.88%
- CCCCN(CCC(=O)OCC)C(C)=O — higher, 10.2%
- Clc1cc(Cl)cc(Cl)c1 — higher, 1.61%
- CCOC(=O)COc1cc(-n2ncc(C(F)(F)F)c(C)c2=O)c(F)cc1Cl — higher, 6.98%
- CC(C)COC(=O)c1ccc(N)cc1 — higher, -6.65%
- CC(=O)OCC(=O)[C@@]1(O)[C@H](C)C[C@H]2[C@@H]3CCC4=CC(=O)C=C[C@]4(C)[C@@]3(F)[C@@H](O)C[C@@]21C — higher, -1.24%
- O=C(O)CCCC[P+](c1ccccc1)(c1ccccc1)c1ccccc1 — higher, 13.1%
- CC1=CCC(O)(C(C)C)CC1 (stereo unspecified) — higher, 3.11%
- [K+] — higher, -8.58%

Point of comparison: `CCCn1cc[n+](C)c1C`, “activity change, negative = cytotoxicity” value 2.73% [at 78.8 µM]. Against it:
- CC(C)CC(C)(N)C#N (stereo unspecified) — higher, 8.71% [at 78.8 µM]
- CC12CCC(C(=O)C1=O)C2(C)C (stereo unspecified) — lower, -10.4% [at 78.8 µM]

Compound `NC(N)=NCCN1CCCCCCC1` has an activity change, negative = cytotoxicity of -3.02% [at 0.628 µM].

Assay: qHTS assay to identify small molecule antagonists of the retinoid-related orphan receptor gamma (ROR-gamma) signaling pathway - cell viability counter screen (AID 1159520)
Conditions: Tet-on RORgamma CHO cells viability, ATP luminescence, 16 h; series mostly up to 92.4 µM; activity, negative = cytotoxicity: at the top concentration
Method in brief: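 Tet-on ROR gamma CHO cells were given compounds for 2 hr, then doxycycline hyclate at 1 uM final, and incubated 16 hr at 37 C. Viability was measured as ATP content by CellTiter-Glo luminescence.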

Point of comparison: `O=C(O)CCCC[P+](c1ccccc1)(c1ccccc1)c1ccccc1`, “activity, negative = cytotoxicity” value 0.269% [at 42.5 µM]. Against it:
- O=C(O)CNC(=O)c1ccccc1 — higher, 1.86% [at 42.5 µM]
- CCOC(=O)c1cnc2c(cnn2CC)c1NN=C(C)C — lower, -8.86% [at 42.5 µM]
- COc1ccccc1OCC1CNC(=O)O1 (stereo unspecified) — higher, 2.76% [at 42.5 µM]
- CO/N=C(\C(=O)N[C@@H]1C(=O)N2C(C(=O)O)=C(CSc3nc(=O)c(O)nn3C)CS[C@H]12)c1csc(N)n1 — lower, -3.11% [at 42.5 µM]
- CCCc1nn(C)c2c(=O)[nH]c(-c3cc(S(=O)(=O)N4CCN(C)CC4)ccc3OCC)nc12 — lower, -0.365% [at 42.5 µM]
- C[N+](C)(CCOc1ccccc1)Cc1cccs1 — lower, -0.163% [at 42.5 µM]
- COc1cc(C(=O)OC(COCCC(C)C)CN2CCOCC2)cc(OC)c1OC (stereo unspecified) — higher, 2% [at 42.5 µM]
- Cc1ncc(COP(=O)(O)O)c(C=O)c1O — higher, 6.17% [at 42.5 µM]
- CC(=O)Oc1cccc(C)c1 — higher, 5.73% [at 42.5 µM]
- CN1[C@@H]2CC[C@H]1CC(OC(=O)C(O)c1ccccc1)C2 (stereo partly specified) — higher, 3.95% [at 42.5 µM]
- CC(N)C12CC3CC(CC(C3)C1)C2 (stereo unspecified) — lower, -0.0904% [at 42.5 µM]
- CC(COc1ccccc1)NN (stereo unspecified) — higher, 1.47% [at 42.5 µM]
- CCNC(=O)[C@@H]1CCCN1C(=O)[C@H](CCCN=C(N)N)NC(=O)[C@H](CC(C)C)NC(=O)CNC(=O)[C@H](Cc1ccc(O)cc1)NC(=O)[C@H](CO)NC(=O)[C@H](Cc1c[nH]c2ccccc12)NC(=O)[C@H](Cc1cnc[nH]1)NC(=O)[C@@H]1CCC(=O)N1 ([pGlu]HWSYGLRP-NHEt) — higher, 1.5% [at 42.5 µM]
- CC(C)COC(=O)c1ccc(N)cc1 — higher, 2.4% [at 42.5 µM]
- CC(=O)OCC(=O)[C@@]1(O)[C@H](C)C[C@H]2[C@@H]3CCC4=CC(=O)C=C[C@]4(C)[C@@]3(F)[C@@H](O)C[C@@]21C — higher, 2.06% [at 42.5 µM]

Point of comparison: `CC12CCC(C(=O)C1=O)C2(C)C` (stereo unspecified), “activity, negative = cytotoxicity” value 3.91%. Against it:
- CC(C)CC(C)(N)C#N (stereo unspecified) — lower, -0.391%
- O=C1CCCCCCCCCCCCCCO1 — lower, -0.0091%
- CCCCOC(=O)CCC(C)=O — higher, 9.33%
- O=CN(CCO)CCO — lower, 2%
- CC1=NN(c2cccc(S(=O)(=O)O)c2)C(=O)C1 — lower, 1.14%
- CCOC(=O)C1=NOC(c2ccccc2)(c2ccccc2)C1 — higher, 5.53%
- CCC(=O)OCc1ccccc1 — lower, -0.251%
- CCN(CC#N)c1cccc(C)c1 — lower, 1.51%
- CC1=NN(c2cc(S(=O)(=O)O)ccc2Cl)C(=O)C1N=Nc1ccccc1 (stereo unspecified) — lower, 2.38%
- CC(=O)c1ccccc1[N+](=O)[O-] — lower, -3.2%
- C=CCCC(=O)O — lower, 2.8%
- O=C(O)CC(C(=O)O)S(=O)(=O)O (stereo unspecified) — higher, 5.76%
- CC(C)CCCO — higher, 4.91%
- Nc1ccn([C@@H]2O[C@H](CO)[C@@H](O)[C@@H]2O)c(=O)n1 — lower, -6.52%
- CCCCN(CCC(=O)OCC)C(C)=O — higher, 4.09%
- CCCn1cc[n+](C)c1C — lower, -2.15%
- Clc1cc(Cl)cc(Cl)c1 — higher, 7.32%
- CCOC(=O)COc1cc(-n2ncc(C(F)(F)F)c(C)c2=O)c(F)cc1Cl — lower, 0.598%
- CC1=CCC(O)(C(C)C)CC1 (stereo unspecified) — lower, 1.93%
- [K+] — lower, 2.36%

For `NC(N)=NCCN1CCCCCCC1`, the activity, negative = cytotoxicity was 6.85% [at 0.349 µM].
